Results published in PubChem BioAssay (NCATS).
Where “and” joins values, the source holds several entries; their conditions need not be identical. Identical values can stand only once. Inconclusive results are not listed. Values without a mark were called inactive. Calls of active or inactive are those of the source. Calls come from the whole dose curve.

Each molecule was assayed against Bile acid receptor (Homo sapiens) (UniProt Q96RI1) (assay: qHTS assay for small molecule agonists of farnesoid X receptor signaling (AID 588527;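 for activation: series mostly up to about 77 µM; 0% = vehicle basal and 100% = reference agonist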)). Conditions: HEK293T FXR-UAS-bla, beta-lactamase ratio, 16 h; activation: active compounds read high.
Chain of Bile acid receptor (Homo sapiens) (Q96RI1 whole entry, looked up): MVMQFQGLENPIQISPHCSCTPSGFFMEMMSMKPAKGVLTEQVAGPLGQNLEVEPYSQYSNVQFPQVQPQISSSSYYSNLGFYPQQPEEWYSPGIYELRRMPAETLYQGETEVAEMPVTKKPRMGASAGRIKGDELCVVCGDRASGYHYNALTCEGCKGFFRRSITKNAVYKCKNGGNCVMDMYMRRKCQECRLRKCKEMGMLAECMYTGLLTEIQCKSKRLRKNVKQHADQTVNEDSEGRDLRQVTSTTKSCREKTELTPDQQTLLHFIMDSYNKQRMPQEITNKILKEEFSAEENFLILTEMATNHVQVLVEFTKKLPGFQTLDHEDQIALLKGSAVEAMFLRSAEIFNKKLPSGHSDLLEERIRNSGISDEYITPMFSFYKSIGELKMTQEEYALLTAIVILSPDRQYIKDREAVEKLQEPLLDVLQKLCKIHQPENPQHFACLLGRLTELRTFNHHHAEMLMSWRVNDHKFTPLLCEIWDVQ
Source text: NIH Chemical Genomics Center [NCGC] U.S. Environmental Protection Agency [EPA] National Institutes of Environmental Health Sciences [NIEHS] National Toxicology Program [NTP] NCGC Assay Overview The farnesoid-X-receptor (FXR), a nuclear hormone receptor is highly expressed in liver, intestine, kidney and adrenal cortex. Natural ligands of FXR are the bile acids (Cholic acid, Chenodeoxy cholic acid etc). It is an important regulator of diverse metabolic pathways, including the bile acid homeostasis, lipid and glucose metabolisms. FXR regulates the expression of target genes by binding either as a monomer or as a heterodimer with RXR (retinoid X receptor). As FXR regulates a large number of target genes involved in bile acid, lipoprotein and glucose metabolisms, it is a potential pharmacological target for bile acid and lipid disorders. Thus screening environmental chemicals on FXR signaling can be used for the studies focused on metabolic syndrome, hepatic and intestinal toxicity etc.
NCGC Assay Protocol Summary Using a beta-lactamase reporter-gene under control of Farnesoid X receptor (FXR) response element, a cell-based assay [GeneBLAzer FXR-UAS-bla assay developed by Invitrogen] was used to measure FXR ligands signaling. GeneBLAzer FXR-UAS-bla HEK293T cells were used with assay medium containing 10% dialyzed FBS. The assay was performed in clear bottom black Greiner 1536-well plates. Chenodeoxycholic acid and Guggulsterone were used in the screen as agonist and antagonist positive controls respectively. Library compounds were measured for their ability to stimulate the reporter gene activity. Compounds were screened in a titration series in 1536-well format. […] Data was normalized relative to Chenodeoxycholic acid control (100 uM, 100%), and DMSO only wells (basal, 0%). Concentration-response titration points for each compound were fitted to the Hill equation yielding concentrations of half-maximal stimulation (EC50) and maximal response (efficacy) values. qHTS protocol for FXR beta-lactamase assay in agonist mode [Step] [Parameter] [Value] [Description] 1. Reagent; 6 uL; 5000 cells/well 2. Incubation; 37 C for 5-7 hrs 3. Compounds; 23 nL; 0.59 nM to 92 uM 4. Controls (Chenodeoxycholic acid); 23 nL, - One column with dose response, start 200 uM, 1:2 dilutions in duplicates - Final concentrations of 100 uM and 60 uM in two columns 5. Incubation; 37 C for 16 hrs 6. Detection reagent; 1 uL of CCF4-dye 7. Incubation; RT for 2 hrs 8. Detection; Fluorescence; Envision plate reader
`c1ccc2c(c1)ccc1ccccc12` was tested, and the activation was -5.28% and 1.03%. `CC(=O)c1ccccn1` showed an activation of -4.62%. `Cc1ccc(C)c2ccccc12` was tested, and the activation was -1.23%. With `Nc1nc(N)c2nc(CNc3ccc(C(=O)NC(CCC(=O)O)C(=O)O)cc3)cnc2n1` (stereo not given) the activation was 1.76%. `O=c1c(-c2ccc(O)cc2)coc2cc(O)ccc12` was tested, and the activation was 2% and 3.27%. For `CC(C)COC(=O)c1ccccc1C(=O)OCC(C)C`, the activation was -1.69%. Work on `CCCCC(CC)CO` (stereo not given) yielded an activation of -0.465%. With `C[C@@H]1Cc2c(Cl)cc(C(=O)N[C@@H](Cc3ccccc3)C(=O)O)c(O)c2C(=O)O1` the Potency was 44.7 µM (active). With `CCCc1c(OCCCOc2ccc(OCC(=O)O)cc2)ccc(C(C)=O)c1O` the activation was 3%. Work on `COC(=O)c1ccc(C)cc1` yielded an activation of -0.0429%. In the case of `CC1=C(/C=C/C(C)=C/C=C/C(C)=C\C=O)C(C)(C)CCC1`, the activation is reported as 25.7%. `CC=O` was tested, and the activation was -1.84%. `COC(=O)CCCC(=O)OC` gave an activation of -3.54%. Work on `CCC(=O)OCCc1ccccc1` yielded an activation of 0.429%. For `CCCCCC1CCC(=O)O1` (stereo not given), the activation was 0.301%. `CCCc1c(-c2ccc(O)cc2)nn(-c2ccc(O)cc2)c1-c1ccc(O)cc1` was tested, and the activation was 1.37%. `NCCO/C=C/[C@H](N)C(=O)O` was tested, and the activation was 4.46%. For `C=CCOC(=O)c1ccccc1C(=O)OCC=C`, the activation was -3.26% and 2.9%. In the case of `O=C(/C=C/C=C/c1ccc2c(c1)OCO2)N1CCCCC1`, the activation is reported as 4.73%. In the case of `O=C(Nc1ccccc1)c1cc([N+](=O)[O-])ccc1Cl`, the activation is reported as -1.48%. For `Cc1cccc(O)c1C`, the activation was -0.773%. In the case of `CCCCCCCCCCCCCc1ccccc1`, the activation is reported as -1.99%. `NC(=O)c1ccccc1` showed an activation of 0.288%. With `CCCCCCCCCCCCCCSCC(=O)O` the activation was 0.99%. `C/C=C/C=C/CCCCCCCO` showed an activation of -0.999%. For `c1ccc(Nc2ccc3ccccc3c2)cc1`, the activation was 5.18% and -0.414%. For `CCCCOP(=O)(O)OCCCC`, the activation was 1.99%. For `O=c1c(O)c(-c2ccc(O)cc2)oc2cc(O)cc(O)c12`, the activation was 0.454% and 2.54%. Molecule `CC(=O)C(C)=O` has an activation of 0.539%. `CCOC(=O)c1ccccc1N` gave an activation of -0.579%. In the case of `CC(C)NCC(O)COc1cccc2ccccc12` (stereo not given), the activation is reported as 0.153% and 4.79%. Molecule `CCCCCCCCCCCCCCCCCC(N)=O` has an activation of 1.8%. In the case of `COC(=O)c1ccccc1C(=O)OC`, the activation is reported as -0.299% and -2.92%. `CC(C=CC1=C(C)CCCC1(C)C)=CC=CC(C)=CC(=O)Nc1ccc(O)cc1` gave an activation of 2.75%. In the case of `C=CC(C)(O)CCC=C(C)C` (stereo not given), the activation is reported as -2.97% and 2.71%. Work on `OCCO` yielded an activation of 1.31%. For `CCCC/C=C\CCCCCCCCCC=O`, the activation was -2.92%. In the case of `O=C(O)c1cc(O)c2ccccc2c1O`, the activation is reported as 1.64%. In the case of `Cc1ccc2cc3c(ccc4ccccc43)c3c2c1CC3`, the activation is reported as 2.18%. `CCCCC=O` gave an activation of 1.59%.
